Bioassay records (PubChem)
Shown are actives, neighbours in structure and some others; about 1.3% of the full set was active somewhere.
TSG101-PTAP inh = qHTS Validation Assay for Inhibitors of HIV-1 Budding by Blocking the Interaction of PTAP/TSG101: Sytravon Library Screen; Tumor susceptibility gene 101 protein (Homo sapiens), Q99816; Fluorescence polarization, FITC-PTAP peptide/Tsg101, 20 min; Potency, µM (series often up to 115 µM), most hits filed as inhibitors; 44,000 tested, under 10 active
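Compounds pinned into 10 uM Tsg101 binding domain, then 50 nM FITC-PTAP peptide added in pH 7.5 HEPES buffer; FP read after 20 min, room temperature. Total S+P intensity flags fluorescent compounds; active cut-off <25 µM, efficacy <60%.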
FH mod = Identification of activators of human fumarate hydratase by quantitative high-throughput screening. Fumarate hydratase, mitochondrial (Homo sapiens), P07954. FH coupled MDH/diaphorase resazurin fluorescence, 15 min. AID 1347055, 2019. 0.22% of 54,000 active. Potency, µM (doses to about 79.9 µM), hits mostly inhibitors; further: the screen sought activators but most active calls are inhibition curves; nearly all actives have a fitted effect of over 45% in size
Target sequence (P07954 whole entry, looked up): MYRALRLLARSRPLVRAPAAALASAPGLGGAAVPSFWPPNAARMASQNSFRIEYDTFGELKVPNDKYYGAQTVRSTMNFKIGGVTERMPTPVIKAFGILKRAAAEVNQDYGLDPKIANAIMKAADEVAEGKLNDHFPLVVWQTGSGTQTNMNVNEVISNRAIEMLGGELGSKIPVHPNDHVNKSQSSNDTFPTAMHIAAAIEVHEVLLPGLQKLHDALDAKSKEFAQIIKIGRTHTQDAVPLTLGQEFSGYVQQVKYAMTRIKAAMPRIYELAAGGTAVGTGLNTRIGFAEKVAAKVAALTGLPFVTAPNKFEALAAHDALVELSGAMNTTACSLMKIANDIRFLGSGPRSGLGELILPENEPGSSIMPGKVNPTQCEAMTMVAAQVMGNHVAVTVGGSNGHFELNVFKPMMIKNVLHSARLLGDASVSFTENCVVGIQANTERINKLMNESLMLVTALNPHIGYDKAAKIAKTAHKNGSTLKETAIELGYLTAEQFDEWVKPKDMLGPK
HTT-AS promoter = Primary qHTS for Identification of Small Molecule Activators of Huntingtin-Antisense Promoter Activity; HEK293 HTT-AS promoter firefly luciferase reporter, 24 h; response scale: percent change from vehicle, -100% = no light; Potency, µM (top dose mostly 57.5 µM), usual class: activators; 0.24% of 48,000 active; AID 1508624, 2021; further: nearly all actives have a fitted effect of over 55% in size
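Quantitative HTS used concentration series of up to 57.5 uM final on HEK293 luciferase reporter cells, 24 h at 37 degrees C. Readout was Dual-Glo firefly luminescence.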
HTT promoter inh = Primary qHTS for Identification of Small Molecule Inhibitors of Huntingtin Promoter Activity; HEK293 HTT promoter firefly luciferase reporter, 24 h; Potency, µM (titrated, usually from 57.5 µM), usual class: inhibitors; 0.93% of 48,000 active; further: nearly all actives have a fitted effect of over 50% in size
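HEK293 Fluc reporter, 2,500 cells/well, 24 h pre-culture; cpds up to 57.5 uM final, 24 h 37 degrees C; Dual-Glo, 10 min RT; normalized vehicle = 0%, zero RLU = -100%.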
Hits are given with their value; – = inactive; ? = inconclusive; · = no result shown. The call rests on the fitted dose curve; in most records, active means well fitted curve in the direction sought with a large enough effect; inconclusive means small, poorly fitted or top-dose-only effect, or another doubt; inactive means no such curve, though single readings can be large; an effect the other way counts as inactive or inconclusive.

SMILES	TSG101-PTAP inh	FH mod	HTT-AS promoter	HTT promoter inh
O=Cc1ccc(O)c(O)c1O	·	15µM	–	–
CCOc1ccccc1CNC(=O)c1ccc2nc(N3CCC(C)CC3)sc2c1	–	–	–	1.8µM
COc1ccc(-c2noc(N3CCC(C(=O)N4CCN(c5ccccc5OC)CC4)CC3)n2)cc1	–	–	–	12.6µM
COC(=O)c1ccc(NC(=O)CC2Nc3cc(C)c(C)cc3NC2=O)cc1 (stereo unspecified)	–	–	–	25.1µM
Clc1cccc(-n2ncc3c(NCCCn4ccnc4)ncnc32)c1	–	–	14.1µM	–
COC1=CC(=O)C=C(C)C12Oc1c(Cl)c(OC)cc(OC)c1C2=O (stereo unspecified)	·	–	·	·
CC(C)Oc1ccc(CNC(=O)Nc2ccc3c(c2)N(C)C(=O)c2ccccc2S3)cc1	–	?	–	25.1µM
CC1CCN(c2nc3ccc(C(=O)NCc4ccccc4)cc3s2)CC1	–	–	–	0.11µM
Cc1ccc(NS(=O)(=O)c2ccc3c(c2)C(C(C)C)C(=O)N3)cc1C (stereo unspecified)	–	–	–	–
COc1ccc(Cn2c(CO)cnc2SCc2ccc(F)cc2)cc1	–	–	–	32µM
CCCOc1ccc(C(=O)Nc2ccc(-c3cc4ccccc4oc3=O)c(C)c2)cc1	–	?	–	?
N=c1ccn2c(n1)O[C@H]1C(O)[C@@H](CO)O[C@H]12 (stereo partly specified)	·	–	·	·
CC1CCN(C(=O)c2cc(-c3ccc(Cl)cc3)on2)CC1	–	–	2µM	–
COc1ccc(-c2noc(N3CCC(C(=O)Nc4ccc(F)cc4Cl)CC3)n2)cc1	–	–	–	1.78µM
CC1Cc2cc(S(=O)(=O)NCc3ccc(N(C)C)cc3)ccc2N1C(=O)C1CCC1 (stereo unspecified)	–	·	·	·
COc1cc(N2CCC(O)CC2)ccc1Nc1nc(Nc2ccccc2S(=O)(=O)C(C)C)c2[nH]cnc2n1	·	–	·	·
CCCN1CCC=C(c2cc(-c3ccc(C)cc3)no2)C1	·	–	·	·
CC1CCN(C(=O)c2cc(-c3cccc(Cl)c3)on2)CC1	–	·	·	·
O=c1ccc2ccc(O)c(O)c2o1	·	?	–	?
CC=CCC(C)C(O)C1C(=O)NC(CC)C(=O)N(C)CC(=O)N(C)C(CC(C)C)C(=O)NC(C(C)C)C(=O)N(C)C(CC(C)C)C(=O)NC(C)C(=O)NC(C)C(=O)N(C)C(CC(C)C)C(=O)N(C)C(CC(C)C)C(=O)N(C)C(C(C)C)C(=O)N1C (stereo unspecified)	·	–	·	·
CNC(=O)[C@H]1O[C@@H](n2cnc3c(NCc4ccc(N)cc4)ncnc32)[C@H](O)C1O (stereo partly specified)	·	–	·	·
CC(C)c1ccc(N2C(=O)CSC23C(=O)N(Cc2ccccc2F)c2ccccc23)cc1 (stereo unspecified)	–	–	–	–
O=C(O)CC1(O)C(=O)Nc2ccccc21 (stereo unspecified)	·	–	·	·
COc1ccc(C2=NC3(CCCCCC3)N(CC(=O)Nc3cccc(Cl)c3)C2=O)cc1	–	–	–	31.6µM
CCOc1ccc(CCNC(=O)CSc2n[nH]c(-c3ccccc3)n2)cc1OCC	–	6.3µM	–	–
SMILES	TSG101-PTAP inh	FH mod	HTT-AS promoter	HTT promoter inh
COc1ccc(-c2noc(N3CCC(C(=O)N4CCN(c5cccc(OC)c5)CC4)CC3)n2)cc1	–	–	–	2.24µM
NC(=O)c1cc(S(=O)(=O)N2CCN(c3ccc(F)cc3)CC2)cs1	–	–	–	?
Cc1ccc(NC(=O)n2ncc3c(C)cccc32)c(C)c1	–	–	7.08µM	–
Cc1ncc([N+](=O)[O-])n1CC(O)CN1CCOCC1 (stereo unspecified)	·	–	·	·
COc1ccccc1C(=O)Nc1nnc(SCc2cc(=O)n3ccc(C)cc3n2)s1	–	1.12µM	–	–
CNc1ncnc2c1ncn2[C@@H]1O[C@H](CO)C(O)[C@H]1O (stereo partly specified)	·	–	·	·
Cc1ccccc1Nc1c(-c2cccc(N(C)C)c2)nc2ccc(Br)cn12	–	–	11µM	–
N#Cc1c(-n2ncnc2-c2ccccc2Cl)sc2c1CCCCC2	–	–	–	?
CCn1c(=O)c(-c2ccc(Cl)cc2Cl)cc2cnc(Nc3ccc(N4CCNCC4)c(F)c3)nc21	·	–	·	·
Cc1ccn2c(Nc3ccccc3C)c(-c3ccccn3)nc2c1	–	?	–	?
CCc1ccc(CN(C(=O)c2cc3ccccc3oc2=O)C2CCS(=O)(=O)C2)cc1 (stereo unspecified)	–	–	3.55µM	–
COc1cccc(CNC(=O)C2CCCN(S(=O)(=O)N(C)c3ccc(F)cc3)C2)c1OC (stereo unspecified)	–	–	–	25.1µM
